Results reported in PubChem BioAssay.
Calls of active or inactive are those of the source.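 How the source made its calls: active means NADPH fluorescence slope more negative than the mean of all samples by about 3 SD, 99.7% confidence; inactive means the rest.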

molecular target: Voltage-gated potassium channel subunit beta-2 (Rattus norvegicus) (UniProt P62483); assay: KvBeta positive modulators, primary screen, biochemical, NADPH fluorescence (AID 623); details: Recombinant KvBeta, NADPH fluorescence decrease slope, 10 min; at 10 µM; hits give low values;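 further: fluorescence intensity change per second fitted from 20 to 320 s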
Sequence (P62483 whole entry, looked up): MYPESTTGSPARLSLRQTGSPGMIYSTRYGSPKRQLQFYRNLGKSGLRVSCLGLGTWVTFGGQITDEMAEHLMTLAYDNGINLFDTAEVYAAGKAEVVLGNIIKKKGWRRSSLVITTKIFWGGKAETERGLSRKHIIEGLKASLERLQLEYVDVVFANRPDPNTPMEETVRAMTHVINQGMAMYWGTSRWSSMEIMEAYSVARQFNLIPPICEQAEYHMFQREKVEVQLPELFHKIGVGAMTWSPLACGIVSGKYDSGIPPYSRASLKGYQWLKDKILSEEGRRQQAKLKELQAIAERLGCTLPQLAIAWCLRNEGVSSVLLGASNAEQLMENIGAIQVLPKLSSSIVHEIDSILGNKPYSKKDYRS

NADPH fluorescence slope, inactive:
CCN1CCc2c(C#N)c(N3CCCCC3)nc(N3CCOCC3)c2C1 -7.6e-05
CC(NC(=O)Nc1nnc(C(F)(F)F)s1)(C(F)(F)F)C(F)(F)F -5.5e-05
O=c1[nH]c2sc3c(c2c(=O)n1Cc1ccccc1)CCC3 -0.000103
CC1(C)Cc2c(C#N)c(OCC(=O)c3ccccc3)nc(-c3ccoc3)c2CO1 2.6e-05
O=c1[nH]c2cnccc2n1-c1ccccc1 -4.6e-05
O=C(c1cc(N2CCCCC2)nc2ccccc12)N1CCOCC1 -1.2e-05
CC(C)(C)NC(=O)/C=N/O -3.8e-05
COc1cc(N2CCCC2)c(OC)cc1/C=c1/sc2nc3ccccc3n2c1=O -3.3e-05
COc1cccc(C(=O)OC2CCCN(C)C2)c1 (stereo not given) -8.4e-05
N#Cc1nc(-c2cccs2)oc1NCc1ccccc1Cl -3.2e-05
Cc1cc(=O)oc(C)c1C(=O)n1nc(C)c2c1C[C@@H]1[C@H]2C1(C)C -3.7e-05
Brc1ccc2c(c1)CNc1c(ncnc1N1CCOCC1)O2 2.8e-05
CCOC(=O)NC1(C(F)(F)F)C(=O)NC(C)=C1C#N (stereo not given) -0.000119
COCc1n[nH]c(=S)n1-c1cccc2ccccc12 -4.6e-05
OC1(C2(O)CC(c3ccccc3)ON2)CCCCC1 (stereo not given) -3.6e-05
CC(C)Cc1nc(N2CCN(C(=O)Cc3ccccc3)CC2)c(C#N)c2c1COC(C)(C)C2 -0.000102
CCCCCNc1nc(N2CCCC2)c2c(c1C#N)CCN(C)C2 -8.3e-05
O=c1c(-c2ccc(Cl)cc2)[n+]([O-])c2ccccc2n1O -3.9e-05
Cc1ccc(CNc2oc(COc3ccccc3Cl)nc2C#N)cc1 2.1e-06
COc1ccc(/C(O)=C2\C(=O)C(=O)N(CCN(C)C)C2c2cccc(OC)c2OC)cc1Cl (stereo not given) -3.1e-05
CCC(=O)Nc1nc2ccccc2n1CCN(C)C -1.7e-05
CCCC(C)n1[nH]c(=O)cc1N (stereo not given) -0.000101
CCN(CC)CCOC(=O)c1c(C)n(C)c2ccc(OC)cc12 -0.000107
CN(C)CCCn1c(NC(=O)C2CCCCC2)nc2ccccc21 -3.5e-05
COc1ccccc1NC(=O)CSc1nnc(-c2ccc(NC(C)=O)cc2)n1C -0.000106
O=C(Nc1ccc(N2CCN(C(=O)c3ccccc3)CC2)c(Cl)c1)c1ccc(Br)o1 -2.9e-05
Cc1nc2c(o1)CCc1ccccc1C2N1CCN(C)CC1 (stereo not given) -3.4e-05
CN(CCNC(=O)c1ccc(/C=N/O)nc1)Cc1ccccc1 -5.2e-05
O=C1C=C(N2CCN(C3=CC(=O)CCC3)CC2)CCC1 -6.9e-05
Nc1nc2n(n1)C(c1cccs1)CC(c1ccc(F)cc1)N2 (stereo not given) -0.000111
CC(=O)/C=C(\C)NCCNc1c(F)c(F)c(CO)c(F)c1F -1.4e-05
CC1(C)Cc2nc3sc4c(N(CCO)CCO)ncnc4c3cc2CO1 -1.1e-05
COC(=O)c1ccc(CN(C(C)=O)c2ccccc2)o1 -9.4e-05
O=C(c1ccc(=O)oc1)N1CCN(C(c2ccccc2)c2ccccc2)CC1 -7.6e-05
Cc1ccc(-n2c(SCC(=O)NCc3ccco3)nc3nc4c(cc3c2=O)COC(C)(C)C4)cc1 -1.9e-05
Cc1cc(=O)[nH]c(COc2ccccc2)n1 -2e-05
N#Cc1nc(COc2ccccc2F)oc1NCCCn1ccnc1 -2.3e-05
COC(=O)c1ccc(C2/C(=C(\O)c3ccc4c(c3)OCCO4)C(=O)C(=O)N2CCCN(C)C)cc1 (stereo not given) -0.000114
COc1ccc(C(=O)c2oc3nc(C)cc(C)c3c2N)cc1 -2e-05

NADPH fluorescence slope, active:
COc1ccccc1C1/C(=C(/O)c2ccc(OC(C)C)cc2)C(=O)C(=O)N1c1cc(C)on1 (stereo not given) -0.000335
